# Screens from PubChem BioAssay.
# IL1B secr inh = qHTS for Inhibitors of Inflammasome Signaling: IL-1-beta AlphaLISA Primary Screen | actives 4.7% (n = 360,000) | AID 743279, 2014 | THP-1 LPS/ATP IL-1B secretion, AlphaLISA, 16 h; hits give low values | activity change, % at 57.5 µM; in the data active = activity change below about -50%; inconclusive = mostly about -30% to -49%
#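 THP-1 cells pretreated 1 hr with compounds (up to 57.5 uM final), then stimulated with LPS (250 ng/mL final) plus ATP (1.25 mM final); secreted IL-1B measured by AlphaLISA after 16 hr, decreased signal indicating inhibition.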
# DT40 TDP1 CPT = qHTS for Inhibitors of human tyrosyl-DNA phosphodiesterase 1 (TDP1): qHTS in cells in presence of CPT; chicken DT40 Tdp1-/-;hTDP1 cells + 20 nM CPT, ATP luminescence, 48 h; Potency, µM (top dose mostly 46.2 µM), for inactives: at the highest dose activity change, negative = growth inhibition, hits mostly inhibitors; actives 12% (n = 420,000); also: potency is read from the fitted curve at half-maximal effect; nearly all actives have a fitted effect of over 55% in size
#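 Cell growth measured by CellTiter-Glo luminescence after a minimum 48 h, 37 C compound exposure with 20 nM CPT in Tdp1-knockout DT40 cells stably expressing hTDP1, seeded 400/well; qHTS titration format.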
# HT1080NT lethal = qHTS for induction of synthetic lethality in tumor cells producing 2HG: qHTS for the HT-1080-NT fibrosarcoma cell line. HT-1080-NT fibrosarcoma viability, CellTiter-Glo ATP luminescence, 48 h. Potency, µM (highest dose often 46.1 µM), for inactives: top-dose activity, negative = less viability, usual class: cytotoxic. actives 1.6% (n = 360,000);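 also: NT is the 2HG producing partner of a matched IDH1 knockdown line; potency is read from the fitted curve at half-maximal effect; 0% = DMSO-treated cells and -100% = media-only wells without cells; nearly all actives have a fitted effect of over 55% in size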
#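 HT-1080-NT fibrosarcoma cells (2HG-overproducing), 750 cells/well in RPMI with 5% FBS, dosed after 2 h and incubated 48 h at 37C. CellTiter-Glo luminescence normalized to DMSO and no-cell wells; concentration-response curves fitted and classed.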
# DT40 TDP1 no CPT = qHTS for Inhibitors of human tyrosyl-DNA phosphodiesterase 1 (TDP1): qHTS in cells in absence of CPT | Potency, µM (top dose mostly 46.2 µM), inactives show top-dose activity change, negative = growth inhibition, actives largely listed as inhibitors | DT40 Tdp1-/- hTDP1 cells, no CPT, ATP luminescence, 48 h | actives 15% (n = 420,000); also: potency is read from the fitted curve at half-maximal effect; nearly all actives have a fitted effect of over 55% in size
#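 Growth of hTDP1-complemented DT40 Tdp1-knockout cells is measured by ATP luminescence after at least 48 hr compound exposure at 37 °C, with DMSO substituting for the 20 nM CPT used in the parallel screen.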
# HT1080 IDH1KD tx = qHTS for induction of synthetic lethality in tumor cells producing 2HG: qHTS for the HT-1080-IDH1KD cell line; HT-1080 IDH1 knockdown viability, ATP luminescence, 48 h; actives 2% (n = 360,000); Potency, µM (titrated, usually from 46.1 µM), for inactives: at the top dose activity, negative = toxicity, most hits filed as cytotoxic; AID 686971, 2013;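 also: potency is read from the fitted curve at half-maximal effect; 0% = DMSO wells and -100% = cell-free medium wells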
#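 % activity derives from luminescence (CellTiter-Glo), normalised to DMSO and no-cell wells. HT-1080-IDH1KD cells, 750/well, had 48 h compound exposure at 37 °C.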
# ELG1 DNA repair = qHTS screen for small molecules that inhibit ELG1-dependent DNA repair in human embryonic kidney (HEK293T) cells expressing luciferase-tagged ELG1. HEK293T ELG1-luciferase reporter, luminescence, 16 h; DNA damage induced by 5-fluorouridine. Potency, µM (doses to about 46.1 µM), for inactives: top-dose activity change, negative = inhibition, usual class: inhibitors. actives 2.3% (n = 330,000); also: potency is read from the fitted curve at half-maximal effect; nearly all actives have a fitted effect of over 55% in size
#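 Quantitative HTS, concentration-response format. 2,000 cells/well co-treated with 5-fluorouridine and compound, 16 hr in 5% CO2 at 37 °C; ONE-Glo luminescence read after 30 min.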
# * hit, by the source's call; ? = inconclusive; / = not tested or not shown. The list is not random: actives were taken first. Their share in the collection is about 19%. Unless noted, calls follow the shape of the dose curve; as a rule, active = well fitted curve in the direction sought with a large enough effect; inconclusive = small, poorly fitted or top-dose-only effect, or another doubt; inactive = no such curve, though single readings can be large; an effect the other way counts as inactive or inconclusive. Unless noted, % is scaled to controls: 0 for no effect and ±100 for the full control effect.
SMILES,IL1B secr inh,DT40 TDP1 CPT,HT1080NT lethal,DT40 TDP1 no CPT,HT1080 IDH1KD tx,ELG1 DNA repair
CCc1nc(N)nc(N)c1-c1ccc(Cl)c([N+](=O)[O-])c1,-1,0.18µM*,?,0.052µM*,0.18µM*,/
Cc1cc(C)cc(NC(=S)N2C3CCCC2CC(NC(=O)C2CC2)C3)c1 (stereo not drawn),7,-11%,-1%,-10%,-5%,-4%
CCOc1ccc(/C=C/C(=O)Nc2sc3c(c2C(=O)OC)C(C(=O)OC)CC3)cc1 (stereo not drawn),/,9.2µM*,/,9.2µM*,/,/
[2H]c1c([2H])c([2H])c(C(=O)c2sc(N3CCCCCC3)nc2-c2ccccc2)c([2H])c1[2H],-14,?,-25%,16µM*,-25%,-8%
O=C(NCc1ccc2c(c1)OCO2)C(=O)NCC1OCCN1S(=O)(=O)c1ccccc1 (stereo not drawn),-3,-6%,4%,?,1%,/
O=C(Nc1cccc(S(=O)(=O)NC2=NCCC2)c1)c1ccc(=O)[nH]c1,-29,-7%,1%,18%,-6%,4%
Cc1ccccc1C(=O)NC(C)c1nnc2n1CCN(Cc1ccccc1F)CC2 (stereo not drawn),/,-7%,/,-12%,/,/
COc1ccccc1NCC(O)COc1ccc(C(C)(C)C)cc1 (stereo not drawn),-106*,15µM*,16µM*,16µM*,16µM*,11%
O=C(NC1CC1)c1cccc(NC(=O)c2cnn(-c3ccccc3)n2)c1,8,23µM*,3%,16µM*,7%,12µM*
CCc1ccc(NC(=O)CS(=O)CC(=O)Nc2ccc(-n3cnnn3)c(C)c2)cc1 (stereo not drawn),11,-8%,2%,-12%,0%,-6%
CCCOc1ccc(C2c3c(-c4c(C)cc(C)cc4O)n[nH]c3C(=O)N2CCO)cc1 (stereo not drawn),/,21µM*,/,23µM*,/,/
CC(=O)c1ccc2cccc3c2c1N=CN3C,-59*,-4%,0%,-12%,-14%,-15%
CCOC(=O)[C@]12CCCC=C1N(Cc1ccc3c(c1)OCO3)C(=O)[C@H](CC(=O)N1CCC(c3ccccc3)CC1)C2,-76*,18µM*,?,21µM*,?,/
CC(CN1CCOCC1)OC(=O)C(c1ccccc1)c1ccccc1 (stereo not drawn),19,-7%,15%,-15%,16%,0%
COc1cccc(-c2nnc3sc(C4CCCCC4)nn23)c1,-93*,18µM*,1%,21µM*,-6%,4.6µM*
COc1cc(C(C)=O)ccc1OCCN1CCC(Cc2ccccc2)CC1,-64*,?,-23%,?,?,5%
COc1ccccc1/C=N/NC(=O)CNC(=O)c1ccccc1,20,-9%,-3%,34%,-1%,1%
Cc1nn2c(C)c(C(=O)NC(C)(C)C)cnc2c1-c1ccc(F)cc1,/,-8%,/,-22%,/,/
Cc1oc(C(C)(C)C)cc1C(=O)N1CCN(C(c2ccccc2)c2ccccc2)CC1,-68*,?,?,?,?,1%
CCOc1ccc(CN(C)C(=O)[C@H](Cc2ccccc2)NC(=O)OCc2ccccc2)cc1OC,-77*,?,-1%,21µM*,-21%,?
CCc1ccc(C(O)c2ncc(-c3ccccc3C)[nH]2)cc1 (stereo not drawn),?,?,?,?,5%,/
